Assay results: PMC8384837, “Expanding the binding specificity for RNA recognition by a PUF domain”

Tests used:
Experiment in all cases: yeast three-hybrid, YBZ-1, SC-Leu-His + 0.5 mM 3-AT, 4 days
Settings in all cases: tags: N-Gal4 AD-HA kept; label: inside an RPR1-promoter hybrid RNA with tandem MS2 sites; ssRNA
[1] = molecular target: PUM1 PUF domain R4-CNS (Homo sapiens, UniProt Q14671 828-1176, N971C;H972N;Q975S)
How it was run: (§1)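 Matching RNA elements and Pumilio-1 PUF domain libraries, randomized at the three base-contacting residues of every repeat, were co-expressed from a centromeric plasmid in strain YBZ-1 (LexA–MS2 coat fusion, HIS3 reporter). The repeat regions were PCR-amplified and Illumina-sequenced from cells grown four days on SC-Leu (input) or SC-Leu-His + 0.5 mM 3-AT (selection). The interaction score is the log change in variant frequency from input to selection. It is computed in log2, with a pseudocount of 1 for absent variants.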

[2] = molecular target: PUM1 PUF domain R5-KNA (Homo sapiens, UniProt Q14671 828-1176, C1007K;R1008N;Q1011A)
How it was run: as §1

[3] = molecular target: PUM1 PUF domain R5-RRW (Homo sapiens, UniProt Q14671 828-1176, C1007R;Q1011W)
How it was run: as §1

[4] = molecular target: PUM1 PUF domain R4-RMA (Homo sapiens, UniProt Q14671 828-1176, N971R;H972M;Q975A)
How it was run: as §1

[5] = molecular target: PUM1 PUF domain R8-KRW (Homo sapiens, UniProt Q14671 828-1176, N1122K;Y1123R;Q1126W)
How it was run: as §1

[6] = molecular target: PUM1 PUF domain R3-RPH (Homo sapiens, UniProt Q14671 828-1176, C935R;R936P;Q939H)
How it was run: as §1

[7] = molecular target: PUM1 PUF domain R3-RVT (Homo sapiens, UniProt Q14671 828-1176, C935R;R936V;Q939T)
How it was run: as §1

[8] = molecular target: PUM1 PUF domain R7-RVC (Homo sapiens, UniProt Q14671 828-1176, S1079R;N1080V;E1083C)
How it was run: as §1

[9] = molecular target: PUM1 PUF domain R7-GRL (Homo sapiens, UniProt Q14671 828-1176, S1079G;N1080R;E1083L)
How it was run: as §1

[10] = molecular target: PUM1 PUF domain R2-LYL (Homo sapiens, UniProt Q14671 828-1176, N899L;Q903L)
How it was run: as §1

Chain of PUM1 PUF domain R5-RRW (Q14671 828-1176 C1007R/Q1011W): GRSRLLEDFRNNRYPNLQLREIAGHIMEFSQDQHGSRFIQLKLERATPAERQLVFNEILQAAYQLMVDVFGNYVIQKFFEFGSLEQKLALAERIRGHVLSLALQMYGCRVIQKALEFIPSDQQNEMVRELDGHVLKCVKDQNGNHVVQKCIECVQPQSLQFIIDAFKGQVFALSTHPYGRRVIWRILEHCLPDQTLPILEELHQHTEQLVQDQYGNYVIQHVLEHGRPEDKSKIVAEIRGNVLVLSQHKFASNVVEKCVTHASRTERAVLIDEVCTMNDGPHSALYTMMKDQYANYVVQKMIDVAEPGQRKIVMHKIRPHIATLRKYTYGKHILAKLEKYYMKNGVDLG
Chain of PUM1 PUF domain R4-CNS (Q14671 828-1176 N971C/H972N/Q975S): as the sequence (Q14671 828-1176 C1007R/Q1011W) above, with N144C, H145N, Q148S, R180C, W184Q counted along it
Chain of PUM1 PUF domain R8-KRW (Q14671 828-1176 N1122K/Y1123R/Q1126W): as the sequence (Q14671 828-1176 C1007R/Q1011W) above, with R180C, W184Q, N295K, Y296R, Q299W counted along it
Chain of PUM1 PUF domain R4-RMA (Q14671 828-1176 N971R/H972M/Q975A): as the sequence (Q14671 828-1176 C1007R/Q1011W) above, with N144R, H145M, Q148A, R180C, W184Q counted along it
Chain of PUM1 PUF domain R7-GRL (Q14671 828-1176 S1079G/N1080R/E1083L): as the sequence (Q14671 828-1176 C1007R/Q1011W) above, with R180C, W184Q, S252G, N253R, E256L counted along it
Chain of PUM1 PUF domain R5-KNA (Q14671 828-1176 C1007K/R1008N/Q1011A): as the sequence (Q14671 828-1176 C1007R/Q1011W) above, with R180K, R181N, W184A counted along it
Chain of PUM1 PUF domain R3-RPH (Q14671 828-1176 C935R/R936P/Q939H): as the sequence (Q14671 828-1176 C1007R/Q1011W) above, with C108R, R109P, Q112H, R180C, W184Q counted along it
Chain of PUM1 PUF domain R7-RVC (Q14671 828-1176 S1079R/N1080V/E1083C): as the sequence (Q14671 828-1176 C1007R/Q1011W) above, with R180C, W184Q, S252R, N253V, E256C counted along it
Chain of PUM1 PUF domain R3-RVT (Q14671 828-1176 C935R/R936V/Q939T): as the sequence (Q14671 828-1176 C1007R/Q1011W) above, with C108R, R109V, Q112T, R180C, W184Q counted along it
Chain of PUM1 PUF domain R2-LYL (Q14671 828-1176 N899L/Q903L): as the sequence (Q14671 828-1176 C1007R/Q1011W) above, with N72L, Q76L, R180C, W184Q counted along it

GGCUAGAACUAGUGGAUCCCCCGGCGCCCGGCGGCUCGAGCCCGGGUAAGUGUACAUAGUCUGCAUGCCGCCGGGCGCCAUGCCUGCAGGUCGACUCUAGAAAACAUG
binding signal [1]: 2.9 log2 enrichment (interaction score)

GGCUAGAACUAGUGGAUCCCCCGGCGCCCGGCGGCUCGAGCCCGGGUAAGUGUCAAUAGUCUGCAUGCCGCCGGGCGCCAUGCCUGCAGGUCGACUCUAGAAAACAUG
binding signal [2]: 2.79 log2 enrichment (interaction score) | binding signal [3]: 3.43 log2 enrichment (interaction score)

GGCUAGAACUAGUGGAUCCCCCGGCGCCCGGCGGCUCGAGCCCGGGUAAGUGUAAAUAGUCUGCAUGCCGCCGGGCGCCAUGCCUGCAGGUCGACUCUAGAAAACAUG
binding signal [4]: 4.05 log2 enrichment (interaction score) | binding signal [1]: 0.73 log2 enrichment (interaction score) | binding signal [5]: 1.73 log2 enrichment (interaction score) | binding signal [3]: 0.79 log2 enrichment (interaction score)

GGCUAGAACUAGUGGAUCCCCCGGCGCCCGGCGGCUCGAGCCCGGGUAAGUGUAUAUAGUCUGCAUGCCGCCGGGCGCCAUGCCUGCAGGUCGACUCUAGAAAACAUG
binding signal [1]: 3.64 log2 enrichment (interaction score)

GGCUAGAACUAGUGGAUCCCCCGGCGCCCGGCGGCUCGAGCCCGGGUAAGUGUGAAUAGUCUGCAUGCCGCCGGGCGCCAUGCCUGCAGGUCGACUCUAGAAAACAUG
binding signal [3]: 0.3 log2 enrichment (interaction score)

GGCUAGAACUAGUGGAUCCCCCGGCGCCCGGCGGCUCGAGCCCGGGUAAGUGUUAAUAGUCUGCAUGCCGCCGGGCGCCAUGCCUGCAGGUCGACUCUAGAAAACAUG
binding signal [3]: 3.67 log2 enrichment (interaction score)

GGCUAGAACUAGUGGAUCCCCCGGCGCCCGGCGGCUCGAGCCCGGGUAAGUGUAAUUAGUCUGCAUGCCGCCGGGCGCCAUGCCUGCAGGUCGACUCUAGAAAACAUG
binding signal [6]: 3.26 log2 enrichment (interaction score) | binding signal [7]: 2.47 log2 enrichment (interaction score)

GGCUAGAACUAGUGGAUCCCCCGGCGCCCGGCGGCUCGAGCCCGGGUAAGCGUAAAUAGUCUGCAUGCCGCCGGGCGCCAUGCCUGCAGGUCGACUCUAGAAAACAUG
binding signal [5]: 3.21 log2 enrichment (interaction score)

GGCUAGAACUAGUGGAUCCCCCGGCGCCCGGCGGCUCGAGCCCGGGUAAGUUUAAAUAGUCUGCAUGCCGCCGGGCGCCAUGCCUGCAGGUCGACUCUAGAAAACAUG
binding signal [8]: 2.88 log2 enrichment (interaction score) | binding signal [9]: 2.75 log2 enrichment (interaction score)

GGCUAGAACUAGUGGAUCCCCCGGCGCCCGGCGGCUCGAGCCCGGGUAAGUGUAAAAAGUCUGCAUGCCGCCGGGCGCCAUGCCUGCAGGUCGACUCUAGAAAACAUG
binding signal [10]: 3.33 log2 enrichment (interaction score)
